The values below come from PubChem BioAssay (Tox21).

“And” between values parts separate entries of the source, which are not always exact repeats. Identical values can stand only once. Results filed as inconclusive are left out. Values without a mark were called inactive. The source made the active and inactive calls. Unless noted, calls come from the whole dose curve; as a rule, active = well fitted cell-killing curve with a large enough effect in the repeat runs (not every such curve was filed as active); inconclusive = weak or mixed curves, or effect the other way; inactive = no such curve, though single readings can be large or run the other way.
% is set by controls: 0 for no effect and ±100 for the full control effect.

Sequence of Vitamin D3 receptor (Homo sapiens) (P11473 whole entry, looked up): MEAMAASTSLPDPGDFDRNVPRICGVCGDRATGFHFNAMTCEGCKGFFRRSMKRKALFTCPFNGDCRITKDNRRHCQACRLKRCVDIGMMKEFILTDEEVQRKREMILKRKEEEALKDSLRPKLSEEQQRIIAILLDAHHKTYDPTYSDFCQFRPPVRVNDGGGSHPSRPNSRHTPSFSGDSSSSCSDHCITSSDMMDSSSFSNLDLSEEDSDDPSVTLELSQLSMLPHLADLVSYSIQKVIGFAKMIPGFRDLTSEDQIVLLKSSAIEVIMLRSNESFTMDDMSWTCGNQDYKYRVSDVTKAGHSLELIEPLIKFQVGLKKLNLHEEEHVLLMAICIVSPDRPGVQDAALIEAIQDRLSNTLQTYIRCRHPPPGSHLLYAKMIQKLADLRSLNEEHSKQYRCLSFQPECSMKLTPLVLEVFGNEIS
Sequence of Bile acid receptor (Homo sapiens) (Q96RI1 whole entry, looked up): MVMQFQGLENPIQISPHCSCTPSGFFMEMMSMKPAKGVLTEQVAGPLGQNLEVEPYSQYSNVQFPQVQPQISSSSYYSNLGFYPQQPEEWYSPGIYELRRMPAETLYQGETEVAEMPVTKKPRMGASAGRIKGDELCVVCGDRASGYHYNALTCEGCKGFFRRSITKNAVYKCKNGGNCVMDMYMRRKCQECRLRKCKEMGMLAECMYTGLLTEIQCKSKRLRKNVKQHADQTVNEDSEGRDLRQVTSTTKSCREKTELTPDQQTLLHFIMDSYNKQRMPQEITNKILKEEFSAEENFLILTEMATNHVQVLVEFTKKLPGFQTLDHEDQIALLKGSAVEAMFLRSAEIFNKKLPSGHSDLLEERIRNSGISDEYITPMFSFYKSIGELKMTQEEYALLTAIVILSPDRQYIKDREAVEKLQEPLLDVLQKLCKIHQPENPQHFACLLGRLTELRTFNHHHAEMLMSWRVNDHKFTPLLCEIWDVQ

In one assay the target is Bile acid receptor (Homo sapiens) (UniProt Q96RI1). In words: qHTS assay to identify small molecule agonists of the farnesoid-X-receptor (FXR) signaling pathway (AID 743220; active = well fitted activation curve with a large enough effect in the signal ratio in the repeat runs, not every such curve was filed as active; the % refers to the signal ratio). As to conditions: HEK293T FXR-UAS-bla, beta-lactamase FRET ratio, 16 h; series mostly up to 62.6 µM; activation: at the top concentration. An outline of the steps:
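Beta-lactamase reporter under UAS control in GeneBLAzer FXR HEK 293T cells (5000/well) measured with LiveBLAzer FRET substrate after 2 h at room temperature. Compound exposure lasted 16 h at 37C.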
Take `Oc1cccc2cc3cccc(O)c3c(O)c12`: the “activation” value was 1.88% [at 81.1 µM].
The same measure, in the same setting: next, `O=Cc1cc(O)ccc1Br`: 0.592% [at 81.1 µM].
Consider `CCCCCCCCCCCCCCCC[N+](C)(C)CCN(Cc1ccc(OC)cc1)c1ncccn1`, for which the “activation” value is -0.0739%.
The same measure, in the same setting: next, `CCN(CCC#N)c1ccc(N=Nc2c(Cl)cc([N+](=O)[O-])cc2Cl)cc1`: 0.0693%; `Fc1ccc(C(c2ccc(F)cc2)N2CCN(C/C=C/c3ccccc3)CC2)cc1`: -7.08%; `Cc1c(C)c2c(c(C)c1OC(=O)CCC(=O)O)CC[C@@](C)(CCC[C@H](C)CCC[C@H](C)CCCC(C)C)O2`: 0.642% [at 81.1 µM].
`CNC(=O)c1ccccc1`: the “activation” value is -0.0823%.
As to `N/C(=N\N=C\c1ccc(Cl)cc1)N/N=C/c1ccc(Cl)cc1`, the “activation” value is 1.04%.
With `CCc1cc(Cc2cc(CC)c(N)c(CC)c2)cc(CC)c1N`, the “activation” value was -1.52%.
As for `OCCCCCCCCCCCCBr`, the “activation” value was 1.58% [at 81.1 µM].

Test system in a further assay: not listed separately
Briefly: qHTS assay to identify small molecule antagonists of the farnesoid-X-receptor (FXR) signaling pathway - cell viability counter screen (AID 743221). Note: nearly all actives have a fitted effect of over 50% in size. Note: potency is the fitted concentration of half-maximal effect. The note with it: FXR-bla HEK293T viability, CellTiter-Glo luminescence, 16 h; series mostly up to 62.6 µM; activity change, negative = cytotoxicity: at the top concentration. An outline of the steps: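 After a 5 h settling period, FXR-bla HEK 293T cells receive compound and chenodeoxycholic acid (50 uM final) and incubate 16 h at 37 C; CellTiter-Glo luminescence, read after 30 min at room temperature, reports cell viability.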
On the technique in general: Quantitative high-throughput screening tests each substance at several concentrations.
Regarding `CC(C)(C)CC(C)(C)c1ccc(OCCOCC[N+](C)(C)Cc2ccccc2)cc1`, the Potency was 43.6 µM (active) and 26.6 µM (active).
Regarding `NNc1nc(-c2ccc([N+](=O)[O-])cc2)cs1`, the “activity change, negative = cytotoxicity” value was 3.15%.
The same measure, in the same setting: next, `Oc1cccc2cc3cccc(O)c3c(O)c12`: -17.5% [at 81.1 µM]; `CC1=NC(C)OC1C` (stereo not drawn): 12.1%; `O=Cc1cc(O)ccc1Br`: -4.38% [at 81.1 µM].
For `CCCCCCCCCCCCCCCC[N+](C)(C)CCN(Cc1ccc(OC)cc1)c1ncccn1`, the Potency is 26.6 µM (active).
Consider `CC(C)=CCOc1ccc(/C=C/C(=O)c2ccc(OCC=C(C)C)cc2OCC(=O)O)cc1`, for which the Potency is 21.1 µM (active).
Regarding `CSc1ccc(C(=O)c2[nH]c(=O)[nH]c2C)cc1`, the “activity change, negative = cytotoxicity” value was -1.93%.
Still for that read-out and setting: next, `O=[N+]([O-])c1cc(Cl)c(Cl)c(Cl)c1Cl`: 0.92%; `CO[Si](CCCNc1ccccc1)(OC)OC`: -0.717%.
Consider `COC(=O)C1=C(C)NC(C)=C(C(=O)OCC(C)C)C1c1ccccc1[N+](=O)[O-]` (stereo not drawn), for which the Potency entry was “inactive”.
For `Cc1c(C)c2c(c(C)c1OC(=O)CCC(=O)O)CC[C@@](C)(CCC[C@H](C)CCC[C@H](C)CCCC(C)C)O2`, the “activity change, negative = cytotoxicity” value is 0.394% [at 81.1 µM].
`Cc1cc(O)c2ccccc2c1O`: the Potency is 23.7 µM (active).
With `Cc1nc(-c2ccc3c(c2)CCN(CCC2CCC(NC(=O)/C=C/c4ccc(F)cc4)CC2)CC3)no1` (stereo not drawn), the “activity change, negative = cytotoxicity” value is -3.78% [at 29.1 µM].
Still for that read-out and setting: next, `Cc1cccc(CN2CCN(C(c3ccccc3)c3ccc(Cl)cc3)CC2)c1` (stereo not drawn): -4.74%.
With `CCCCCCCCCCCCCC[P+](CCCC)(CCCC)CCCC` (tested in a mixture with another compound), the Potency was 22 µM (active).
Consider `Cc1cccc(S(=O)(=O)O)c1C`, for which the “activity change, negative = cytotoxicity” value is 7.08%.
Same read-out and setting: next, `CCCCCCCCCCCCCCCC(=O)OC[C@H](O)[C@H]1OC(=O)C(O)=C1O`: -28.5%; `CN(C)[C@@H]1C(=O)C(C(N)=O)=C(O)[C@@]2(O)C(=O)C3=C(O)c4c(O)ccc(Cl)c4[C@@H](O)[C@H]3C[C@@H]12`: 16.9%; `CC(C)CCCCCCCCCCCCCCC(=O)O`: 15.4%.
On the same count and under the same terms, then `CNC(=O)c1ccccc1`, with -2.82%; and `CCCCN1CCCC[C@H]1C(=O)Nc1c(C)cccc1C`, with -12.9%.
Turning to `N/C(=N\N=C\c1ccc(Cl)cc1)N/N=C/c1ccc(Cl)cc1`, the “activity change, negative = cytotoxicity” value was -5.48%.
Same read-out and setting: then `CCc1cc(Cc2cc(CC)c(N)c(CC)c2)cc(CC)c1N`, with -16.3%; and `O=C(O)c1ccc(Cl)c(Cl)c1`, with 0.828%.
Take `O=C(O)c1cc(O)c2c(c1)C(=O)c1cccc(O)c1C2=O`: the “activity change, negative = cytotoxicity” value was 3.12% [at 81.1 µM].
Turning to `Clc1ccc2n[nH]nc2c1`, the “activity change, negative = cytotoxicity” value is -1.21%.
`OCCCCCCCCCCCCBr`: the “activity change, negative = cytotoxicity” value was -0.0324% [at 81.1 µM].

The next assay addresses Vitamin D3 receptor (Homo sapiens) (UniProt P11473). In words: qHTS assay to identify small molecule agonists of the vitamin D receptor (VDR) signaling pathway (AID 743222; calls by dose curve). The note with it: HEK293T VDR-UAS-bla, beta-lactamase FRET ratio, 16 h; series mostly up to 63.5 µM; activation: at the top concentration. The method, boiled down:
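Quantitative HTS agonist-mode screen: compounds in DMSO were pin-transferred onto VDR-bla cells and incubated 16 h at 37C, 5% CO2. Reporter activity was detected with LiveBLAzer B/G FRET substrate after 2 h at room temperature.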
On to `O=Cc1cc(O)ccc1Br`, for which the “activation” value is -7.04% [at 81.1 µM].
Take `CC(C)=CCOc1ccc(/C=C/C(=O)c2ccc(OCC=C(C)C)cc2OCC(=O)O)cc1`: the “activation” value is -15.9%.
`CSc1ccc(C(=O)c2[nH]c(=O)[nH]c2C)cc1`: the “activation” value was 1.7%.
Regarding `CCCCCCCCCCCCCCCS(=O)(=O)Oc1ccccc1`, the “activation” value is -4.17%.
On the same count and under the same terms, then `CO[Si](CCCNc1ccccc1)(OC)OC`, with 5.27%; and `CCCCCCCCCCCCCC[P+](CCCC)(CCCC)CCCC` (tested in a mixture with another compound), with 3.67% [at 81.1 µM]; and `Cc1cccc(S(=O)(=O)O)c1C`, with 0.77%.
On the same count and under the same terms, next, `CCCCCCCCCCCCCCCC(=O)OC[C@H](O)[C@H]1OC(=O)C(O)=C1O`: 0.103%; `CNC(=O)c1ccccc1`: 0.933%; `CCCCN1CCCC[C@H]1C(=O)Nc1c(C)cccc1C`: 3.92%.
The same measure, in the same setting: then `N/C(=N\N=C\c1ccc(Cl)cc1)N/N=C/c1ccc(Cl)cc1`, with 13.9%; and `O=C(O)c1ccc(Cl)c(Cl)c1`, with -2.36%.
As to `Clc1ccc2n[nH]nc2c1`, the “activation” value was 7.7%.
As for `OCCCCCCCCCCCCBr`, the “activation” value is -8.48% [at 81.1 µM].

The next assay shares this target. Briefly: qHTS assay to identify small molecule antagonists of the vitamin D receptor (VDR) signaling pathway (AID 743223; active = well fitted inhibition curve with a large enough effect in the signal ratio in the repeat runs, not every such curve was filed as active; the % refers to the signal ratio; note: potency is the fitted concentration of half-maximal effect). The note with it: VDR-UAS-bla HEK293T, beta-lactamase FRET ratio, 16 h; series mostly up to 61 µM; activity change, negative = inhibition: at the top concentration. An outline of the steps:
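Reporter line VDR-bla; stimulus 1alpha,25-(OH)2 vitamin D3, 3 nM final; compound co-addition, 16 h 37C/5% CO2; LiveBLAzer B/G substrate 2 h RT; fluorescence intensity.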
On to `CCCCCCCCCCCCCCCC[N+](C)(C)CCN(Cc1ccc(OC)cc1)c1ncccn1`, for which the Potency was 21.3 µM (active).
Turning to `CSc1ccc(C(=O)c2[nH]c(=O)[nH]c2C)cc1`, the “activity change, negative = inhibition” value was -0.623%.
Same read-out and setting: next, `CCCCCCCCCCCCCCCS(=O)(=O)Oc1ccccc1`: 13.8%; `CNC(=O)c1ccccc1`: 7.11%; `CCCCN1CCCC[C@H]1C(=O)Nc1c(C)cccc1C`: 8.05%.
Regarding `O=C(O)c1ccc(Cl)c(Cl)c1`, the “activity change, negative = inhibition” value is -2.45%.
